Screens deposited in PubChem by National Center for Advancing Translational Sciences (NCATS).
Rows were chosen to be rich in hits. Some 4% of all compounds tested hit in one or more screens of this group.
p53null 39C kill: p53 null cell cytotoxicity, nonpermissive temperature. Potency, µM (titrated, usually from 46.1 µM), without a hit: at the top dose activity, negative = cell killing, actives largely listed as cytotoxic. hit rate 0.97% among 55,000. H1299 p53-null (neo) cells, 39C, ATPlite viability, 24 h;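 note: potency is the fitted concentration of half-maximal effect; 0% = DMSO only and -100% = full killing by 100 µM tamoxifen; nearly all actives have a fitted effect of over 50% in size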
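Cells seeded at 600/well, 37C overnight. Compound added (up to 46 uM), plates shifted to 39C for 24 hr. ATPlite added, luminescence read after 20 min at room temperature.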
SKOV3 invasion: ovarian cancer metastasis inhibition, 3D TME model | SKOV3ip1-GFP adhesion/invasion on 3D omental model, fluorescence | Potency, µM (series often up to 45.8 µM), without a hit: at the top dose activity change, negative = inhibition, most hits filed as inhibitors | hit rate 0.1% among 46,000 | AID 1963576;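 note: potency is the fitted concentration of half-maximal effect; plate controls were DMSO wells for no effect and tomatine positive control wells for full effect; nearly all actives have a fitted effect of over 65% in size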
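Primary human omental fibroblast/mesothelial 3D culture pre-formed 48 h. SKOV3ip1-GFP cells added with compounds (0.36-46 umol/L), incubated 2 h RT/16 h 37 C, fixed; GFP cells quantified at 488/509 nm.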
NTMT1 inh: NTMT1 methyltransferase inhibition; hit rate 2.5% among 59,000; Q9BV86; Potency, µM (top dose mostly 114 µM), for inactives: top-dose activity change, negative = inhibition, actives largely listed as inhibitors; NTMT1 MTase-Glo SAH luminescence, purified enzyme; AID 1645870;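 note: potency is the fitted concentration of half-maximal effect; plate controls were DMSO vehicle for no effect and no enzyme for full effect; nearly all actives have a fitted effect of over 65% in size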
p53null 32C tox: selectivity test: cytotoxicity in p53 null cells, permissive temperature; Potency, µM (top dose mostly 46.1 µM), for inactives: at the highest dose activity change, negative = cytotoxicity, usual class: cytotoxic; H1299-neo p53 null cells, ATP luminescence, 24 h, 32C; hit rate 0.62% among 55,000;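 note: potency is the fitted concentration of half-maximal effect; 0% = DMSO only and -100% = full killing by 100 µM tamoxifen; nearly all actives have a fitted effect of over 55% in size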
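We seeded p53-null H1299-neo cells, incubated them overnight at 37C, and added compounds across a range up to 46 uM. After 24 hours at 32C, ATP reagent was applied for 20 min at room temperature and luminescence recorded.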
DYRK1A inh-1: inhibitors of human DYRK1A kinase. shares compounds with NTMT1 inh. recombinant DYRK1A, Kinase-Glo ATP depletion luminescence. Potency, µM (doses to about 76.9 µM), for inactives: at the highest dose activity change, negative = inhibition, most hits filed as inhibitors. hit rate 80% among 100. AID 2705
CLK4 RBC: CLK4 kinase inhibition, SAR round 2. shares compounds with NTMT1 inh. Potency, µM, usual class: inhibitors. Reaction Biology kinase assay, 10 uM ATP. hit rate 100% among 65; calls by dose curve
DYRK1A inh-2: inhibitors of human DYRK1A kinase | shares compounds with NTMT1 inh | Potency, µM, usual class: inhibitors | hit rate 90% among 65 | AID 504424 | Reaction Biology kinase assay, 10 uM ATP;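 active = compounds that showed inhibition of Dyrk1a and received a fitted potency; inactive = compounds that showed no inhibition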
CLK2 RBC: blocks human CLK2 kinase in radiometric assay | hit rate 90% among 65 | AID 504427 | shares compounds with NTMT1 inh | Reaction Biology kinase assay, 10 uM ATP | Potency, µM, most hits filed as inhibitors;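 active = compound that inhibits Clk2 kinase in the dose series, with an IC50 potency reported; inactive = no inhibition seen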
CLK3 inh: blocks human CLK3 kinase activity; shares compounds with NTMT1 inh; hit rate 40% among 65; Potency, µM, actives largely listed as inhibitors; recombinant CLK3 kinase assay, 10 uM ATP;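 active = compounds that inhibited Clk3 enough in the ten-dose series to give a half-maximal potency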
Target sequence (P49761 whole entry, looked up): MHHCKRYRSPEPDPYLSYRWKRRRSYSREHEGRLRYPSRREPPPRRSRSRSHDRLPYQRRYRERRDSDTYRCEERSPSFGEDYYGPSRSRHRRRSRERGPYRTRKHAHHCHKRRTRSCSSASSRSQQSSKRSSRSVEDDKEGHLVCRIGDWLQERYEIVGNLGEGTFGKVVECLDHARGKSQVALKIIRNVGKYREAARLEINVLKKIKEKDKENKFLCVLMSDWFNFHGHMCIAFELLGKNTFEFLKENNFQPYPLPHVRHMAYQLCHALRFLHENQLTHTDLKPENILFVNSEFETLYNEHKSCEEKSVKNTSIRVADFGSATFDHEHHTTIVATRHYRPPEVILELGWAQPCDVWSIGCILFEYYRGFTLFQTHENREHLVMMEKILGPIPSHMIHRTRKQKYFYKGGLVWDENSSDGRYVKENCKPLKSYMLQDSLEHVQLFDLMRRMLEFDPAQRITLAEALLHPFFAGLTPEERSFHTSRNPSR
DYRK1B inh: inhibitors of human Dyrk1b kinase | shares compounds with NTMT1 inh | Recombinant Dyrk1b kinase assay, 10 uM ATP | Potency, µM, actives largely listed as inhibitors | hit rate 80% among 65 | AID 504429;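 active = compounds whose dose response shows an inhibitor phenotype against the kinase Dyrk1b; inactive = compounds showing no inhibitor phenotype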
CLK1 RBC: CLK1 kinase inhibition; Potency, µM, actives largely listed as inhibitors; recombinant Clk1 kinase assay, 10 uM ATP; shares compounds with NTMT1 inh; hit rate 90% among 65;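 active = compounds that block the splicing kinase Clk1 enough to give a fitted half-inhibition concentration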
USP2 K63 confirm: USP2a inhibition confirmed on K63 diubiquitin. shares compounds with NTMT1 inh. USP2 cleavage of DiUb K63-3IQF, fluorescence kinetic. Potency, µM (titrated, usually from 57.5 µM), for the others: at the top dose activity change, negative = inhibition, most hits filed as inhibitors. hit rate 80% among 30
Casp6 counter: selectivity of USP2a inhibitors: human caspase-6 inhibition; shares compounds with NTMT1 inh; Caspase 6 enzyme, Caspase-Glo 6 luminescence; activity change, negative = inhibition, % at 46.1 µM; 30 tested, under 10 active
Target sequence (P55212 whole entry, looked up): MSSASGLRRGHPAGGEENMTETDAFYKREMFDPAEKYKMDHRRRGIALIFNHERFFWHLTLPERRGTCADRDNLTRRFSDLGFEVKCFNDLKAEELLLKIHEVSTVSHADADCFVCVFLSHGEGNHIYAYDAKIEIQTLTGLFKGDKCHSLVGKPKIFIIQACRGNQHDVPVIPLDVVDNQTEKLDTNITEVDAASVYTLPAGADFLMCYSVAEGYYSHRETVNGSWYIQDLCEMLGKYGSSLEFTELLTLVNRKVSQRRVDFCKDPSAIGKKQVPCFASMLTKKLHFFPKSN
HSD17B4 inh: HSD17B4 (human) inhibition, HPGD counter-screen; Potency, µM (doses to about 57.1 µM), for inactives: at the top dose activity change, negative = inhibition, actives largely listed as inhibitors; shares compounds with NTMT1 inh; hit rate 10% among 230; purified HSD17B4, estradiol/NAD+, NADH fluorescence
ALDH1A1 counter: counter-screen for HPGD inhibitors: human ALDH1A1 inhibition; shares compounds with NTMT1 inh; recombinant ALDH1A1, NADH fluorescence, propionaldehyde/NAD+; Potency, µM (top dose mostly 57.1 µM), without a hit: at the top dose activity change, negative = inhibition, actives largely listed as inhibitors; hit rate 93% among 230
NNMT inh: counter-screen for NTMT1 inhibitors: human NNMT inhibition; shares compounds with NTMT1 inh; NNMT MTase-Glo luminescence, SAH detection; Potency, µM (doses to about 57.1 µM), inactives show top-dose activity, negative = inhibition, actives largely listed as inhibitors; hit rate 10% among 120; AID 1645878
Active calls of the source: *; i = inactive; ? = inconclusive; . = no result shown; [ ] = another dose, or the depositor's remark. Unless noted, calls come from the whole dose curve; as a rule, active = well fitted curve in the direction sought with a large enough effect; inconclusive = small, poorly fitted or top-dose-only effect, or another doubt; inactive = no such curve, though single readings can be large; an effect the other way counts as inactive or inconclusive.

SMILES	p53null 39C kill	SKOV3 invasion	NTMT1 inh	p53null 32C tox	others
O=c1nc(-c2ccccn2)sc2ccccc12	.	.	20µM*	.	NNMT inh=?
O=C(c1ccc2c(c1)ncn2-c1cccc(C(F)(F)F)c1)N1CCCCC1	.	.	0%[57.5 µM]	.	HSD17B4 inh=-12%;ALDH1A1 counter=?
Cc1cc(CNc2ncnc3ccc(-c4ccc5c(c4)OCO5)cc23)c(C)o1	.	.	?	.	DYRK1A inh-1=0.37µM*;CLK4 RBC=0.44*;DYRK1A inh-2=0.58µM*;CLK2 RBC=15µM*;CLK3 inh=i;DYRK1B inh=4.9µM*;CLK1 RBC=0.86µM*
O=C(NCCc1nc2ccccc2n1CCOc1ccccc1F)C1CCCCC1	.	.	9%	.
CN(C)C(=O)Nc1cc(-c2ccccc2)ccc1N(C)C	.	.	-3%[57.5 µM]	.	NNMT inh=-8%
CN(C)CCCOc1ccc(-c2ccc3ncc4c(c3c2)n(C2CCOCC2)c(=O)n4C)cn1	.	.	0%[57.5 µM]	.
COc1cc(O)c(C(CC(=O)N2CCC(c3ccccc3)CC2)c2ccc(OC)c(OC)c2)c(OC)c1 (stereo unspecified)	.	.	8%[228 µM]	.
Cn1cc(-c2c[nH]c3ncnc(N4CCOCC4)c23)cn1	.	.	-12%	.
CCCCOC(=O)NC(=O)C1c2ccccc2Oc2ccccc21	.	.	6%[57.5 µM]	.
Cc1cc(N[S+](=O)([O-])c2ccc(NC(=O)Cc3ccc4c(c3)OCCO4)cc2)no1	.	.	8%	.
Cc1ccc(-n2cnc3cc(C(=O)N4CCCCC4)ccc32)cc1	.	.	2%	.
Cc1cc(C)c2c(N)c(C(=O)NCc3ccc(Cl)cc3)sc2n1	.	.	-10%[57.5 µM]	.	NNMT inh=-8%
c1nc(NCCc2cnc[nH]2)c2ccc(-c3ccc4c(c3)OCO4)cc2n1	.	.	-18%	.	DYRK1A inh-1=23µM*
CC(=O)O[C@@H]1[C@@H](O)[C@H](O[C@@H]2[C@@H](O)[C@@H](O)[C@H](O[C@H]3[C@H](O[C@H]4[C@H](O[C@H]5CC[C@@]6(C)C(CC[C@]7(C)C6CC=C6[C@@H]8CC(C)(C)CC[C@]8(C(=O)O)CC[C@]67C)[C@]5(C)CO)O[C@H](CO)[C@@H](O)[C@@H]4O)OC[C@@H](O)[C@@H]3O)O[C@H]2C)OC[C@H]1O (stereo partly specified)	.	.	5%[12.6 µM]	.
Cc1ccc(-c2cc(C(=O)Nc3ccc(S(=O)(=O)Nc4nccs4)cc3)c3ccccc3n2)c(C)c1	9%[1.84 µM]	.	.	.
c1nc(NCc2ccc3c(c2)OCO3)c2cc(-c3ccc4c(c3)OCCO4)ccc2n1	.	.	-2%	.
CCCC1(CCC)CCC2(CCN(CCCN(CC)CC)C2)CC1	.	.	22µM*	.	NNMT inh=-15%
N#Cc1ccc(-c2ccc(-c3nc4ccccc4c(=O)[nH]3)o2)cc1	.	.	-19%	.
c1nc(NCC2CCCC2)c2cc(-c3ccc4c(c3)OCO4)ccc2n1	.	.	?	.	DYRK1A inh-1=0.065µM*
O=C(Nc1ncc(-c2ccccc2)s1)c1ccc(-c2cccc([N+](=O)[O-])c2)o1	.	.	4%[57.5 µM]	.
Cc1ccc(S(=O)(=O)Nc2cnccc2C(=O)Nc2nc(-c3cccc(C)c3)cs2)cc1	.	.	.	.	USP2 K63 confirm=1.9µM*;Casp6 counter=-14
NCC(CNc1nc(Nc2cccc(NC(=O)N3CCCC3)c2)ncc1I)C(=O)c1cccs1 (stereo unspecified)	.	.	?	.	NNMT inh=?
CN1CCCC1CCNc1ncnc2ccc(-c3ccc4c(c3)OCO4)cc12 (stereo unspecified)	.	.	-29%[57.5 µM]	.	DYRK1A inh-1=4.1µM*;CLK4 RBC=7.1*;DYRK1A inh-2=5.6µM*;CLK2 RBC=8.6µM*;CLK3 inh=i;DYRK1B inh=8.2µM*;CLK1 RBC=5.2µM*
CN(C)CCNc1ncnc2ccc(-c3ccc4c(c3)OCO4)cc12	.	.	?	.	DYRK1A inh-1=1.6µM*;CLK4 RBC=1.9*;DYRK1A inh-2=1.4µM*;CLK2 RBC=15µM*;CLK3 inh=i;DYRK1B inh=7.3µM*;CLK1 RBC=4.2µM*
N#Cc1cccc(-c2c[nH]c3ncnc(N4CCOCC4)c23)c1	.	.	16µM*	.	NNMT inh=?
SMILES	p53null 39C kill	SKOV3 invasion	NTMT1 inh	p53null 32C tox	others
CC(=O)Nc1ccc(S(=O)(=O)Nc2nccs2)cc1	.	.	28%	.	USP2 K63 confirm=-1%;Casp6 counter=-28
O=C(Nc1ccc(S(=O)(=O)Nc2nccs2)cc1)c1cc(-c2ccccc2)nc2ccccc12	.	.	-19%	.	USP2 K63 confirm=1.7µM*;Casp6 counter=-2
Cc1cc(C)c2c(N)c(C(=O)NCc3ccco3)sc2n1	-18%	.	.	-12%
O=C(Nc1nc2cc(C(F)(F)F)ccc2s1)c1ccc(-c2cccc([N+](=O)[O-])c2)o1	.	.	11%	.
Cc1ccc(S(=O)(=O)Nc2cnccc2C(=O)Nc2nc(-c3ccc(-c4ccccc4)cc3)cs2)cc1	.	.	12%	.	USP2 K63 confirm=1.7µM*;Casp6 counter=-22
COc1ccc(-c2cc3c(C)nc(N)nc3n(C3CCC(OCCO)CC3)c2=O)cn1 (stereo unspecified)	.	-17%	0%	.	NNMT inh=?
Cc1sc(C)c2c1C(=O)NS2(=O)=O	.	.	6%	.
